Source: PubChem
TDP1 cell CPT: qHTS for Inhibitors of human tyrosyl-DNA phosphodiesterase 1 (TDP1): qHTS in cells in presence of CPT | hit rate 12% among 420,000 | Potency, µM (series often up to 46.2 µM), without a hit: at the top dose activity change, negative = growth inhibition, usual class: inhibitors | chicken DT40 Tdp1-/-;hTDP1 cells + 20 nM CPT, ATP luminescence, 48 h; also: potency is read from the fitted curve at half-maximal effect; nearly all actives have a fitted effect of over 55% in size
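Chicken DT40 Tdp1-/- cells stably complemented with human TDP1 were seeded at 400 cells/well in medium containing 20 nM camptothecin, exposed to pin-transferred compounds, and grown at 37 °C for at least 48 hr. Viability was read as ATP luminescence.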
12-LOX inh: Primary qHTS assay for inhibitors of human arachidonate 12S-lipoxygenase (ALOX12): Round 2; Polyunsaturated fatty acid lipoxygenase ALOX12 (Homo sapiens), P18054; hit rate 1.1% among 580,000; Potency, µM (doses to about 108 µM), for inactives: at the top dose activity change, negative = inhibition, most hits filed as inhibitors; purified 12hLO, xylenol orange hydroperoxide absorbance; also: potency is read from the fitted curve at half-maximal effect
Target sequence (P18054 whole entry, looked up): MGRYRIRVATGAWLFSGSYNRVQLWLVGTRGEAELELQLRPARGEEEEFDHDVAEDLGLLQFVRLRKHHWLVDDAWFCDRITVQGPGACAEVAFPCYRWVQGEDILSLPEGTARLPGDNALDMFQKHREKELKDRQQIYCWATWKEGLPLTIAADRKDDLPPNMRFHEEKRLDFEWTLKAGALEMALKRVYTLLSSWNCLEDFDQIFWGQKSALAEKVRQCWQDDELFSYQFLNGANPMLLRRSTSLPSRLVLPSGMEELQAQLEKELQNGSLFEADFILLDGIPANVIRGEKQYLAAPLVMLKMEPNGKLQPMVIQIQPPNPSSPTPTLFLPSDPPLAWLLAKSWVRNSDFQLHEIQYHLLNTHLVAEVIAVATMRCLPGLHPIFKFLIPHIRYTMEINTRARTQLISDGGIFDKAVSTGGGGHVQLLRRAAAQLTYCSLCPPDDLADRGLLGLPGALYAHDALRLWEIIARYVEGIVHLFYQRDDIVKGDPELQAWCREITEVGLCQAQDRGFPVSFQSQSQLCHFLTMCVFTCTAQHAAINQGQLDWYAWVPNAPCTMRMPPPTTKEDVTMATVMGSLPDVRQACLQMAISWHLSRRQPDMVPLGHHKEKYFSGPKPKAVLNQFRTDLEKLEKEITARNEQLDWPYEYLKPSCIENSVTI
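Hydroperoxide product was detected by ferrous iron/xylenol orange as the 573 to 405 nm absorbance ratio. Arachidonic acid at 40 uM (final) was turned over for 30 min at room temperature by 150 nM human 12hLO, pH 7.0 Hepes buffer, after 15 min compound preincubation.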
HT1080 IDH1KD tx: qHTS for induction of synthetic lethality in tumor cells producing 2HG: qHTS for the HT-1080-IDH1KD cell line. HT-1080 IDH1 knockdown viability, ATP luminescence, 48 h. Potency, µM (top dose mostly 46.1 µM), inactives show at the top dose activity, negative = toxicity, usual class: cytotoxic. hit rate 2% among 360,000. AID 686971, 2013;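 also: potency is read from the fitted curve at half-maximal effect; 0% = DMSO wells and -100% = cell-free medium wells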
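After a 2 h attachment period, IDH1KD HT-1080 cells took pin-transferred compound for 48 h at 37 °C; ATP-based luminescence after 10 min room-temperature reagent incubation reported viability.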
DT40 TDP1 no CPT: qHTS for Inhibitors of human tyrosyl-DNA phosphodiesterase 1 (TDP1): qHTS in cells in absence of CPT. DT40 Tdp1-/- hTDP1 cells, no CPT, ATP luminescence, 48 h. Potency, µM (doses to about 46.2 µM), for inactives: at the top dose activity change, negative = growth inhibition, actives largely listed as inhibitors. hit rate 15% among 420,000; also: potency is read from the fitted curve at half-maximal effect; nearly all actives have a fitted effect of over 55% in size
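Camptothecin absent (DMSO only). Human TDP1-complemented DT40 knockout cells, 400 cells/well, 37 °C for minimum 48 hr; ATP measured via CellTiter-Glo, 30 min dark incubation, luminescence.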
IL1B secr inh: qHTS for Inhibitors of Inflammasome Signaling: IL-1-beta AlphaLISA Primary Screen. THP-1 LPS/ATP IL-1B secretion, AlphaLISA, 16 h; stronger effect = lower value. activity change, % at 57.5 µM. hit rate 4.7% among 360,000. AID 743279, 2014; in the data active = activity change below about -50%; inconclusive = mostly about -30% to -49%
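THP-1 cells pretreated 1 hr with compounds (up to 57.5 uM final), then stimulated with LPS (250 ng/mL final) plus ATP (1.25 mM final); secreted IL-1B measured by AlphaLISA after 16 hr, decreased signal indicating inhibition.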
HT1080NT lethal: qHTS for induction of synthetic lethality in tumor cells producing 2HG: qHTS for the HT-1080-NT fibrosarcoma cell line. Potency, µM (titrated, usually from 46.1 µM), for inactives: at the top dose activity, negative = less viability, most hits filed as cytotoxic. AID 686970, 2013. HT-1080-NT fibrosarcoma viability, CellTiter-Glo ATP luminescence, 48 h. hit rate 1.6% among 360,000;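 also: NT is the 2HG producing partner of a matched IDH1 knockdown line; potency is read from the fitted curve at half-maximal effect; 0% = DMSO-treated cells and -100% = media-only wells without cells; nearly all actives have a fitted effect of over 55% in size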
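Read-out is CellTiter-Glo luminescence after 10 minutes at room temperature, following 48 hours' compound treatment of HT-1080-NT cells (750 cells/well, RPMI, 5% FBS, 37 degrees C).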
* hit, by the source's call; ? = inconclusive; / = no result shown; ! = a repeat was not active; [ ] = another dose, or the depositor's remark. Only a selection was taken, and hits are over-represented in it overall. Unless noted, calls follow the shape of the dose curve; as a rule, active = well fitted curve in the direction sought with a large enough effect; inconclusive = small, poorly fitted or top-dose-only effect, or another doubt; inactive = no such curve, though single readings can be large; an effect the other way counts as inactive or inconclusive. Unless noted, % is scaled to controls: 0 for no effect and ±100 for the full control effect.

SMILES | TDP1 cell CPT | 12-LOX inh | HT1080 IDH1KD tx | DT40 TDP1 no CPT | IL1B secr inh | HT1080NT lethal
COCCNC(=O)c1ccc(OC2CCN(CCC(C)c3ccc(C)o3)CC2)c(Cl)c1 (centres undefined) | / | 44.2% | / | / | / | /
Cc1ccc(-c2csc3nc4cc(C(N)=O)ccc4c(=O)n23)cc1 | -19.6% | 17.8µM* | -2.0% | -22.9% | -17.5 | ?
Clc1ccccc1C1=Nn2c(nnc2-c2ccncc2)SC1 | 6.51µM* | -14.7% | -10.3% | 10.3µM* | -85.6* | -29.2%
O=C1N[C@@H](Cc2ccccc2)COC(=O)[C@H](Cc2ccc(F)cc2)C/C=C\C[C@H]1CC(=O)N(CCO)Cc1ccccc1 | 20.6µM* | ? | ? | 8.2µM* | -25.7 | -24.0%
Cc1oc(-c2cccs2)nc1CC(=O)NC(C)CN1CCOCC1 (centres undefined) | / | 1.0% | / | / | / | /
CCCCOc1ccc2c(C)c(CC(C)C)c(=O)oc2c1 | / | 7.0% | / | / | / | /
COCC(=O)N1CCCN(CCc2ccccc2)c2ccccc21 | / | 16.3% | / | / | / | /
CCOC(=O)CSc1nc2ccc(NC(=O)c3cccc(F)c3)cc2s1 | -21.3% | -8.9% | / | -26.5% | / | /
CCCCCCOC(=O)C(C#N)c1nc2ccccc2nc1N1CCOCC1 (centres undefined) | ? | -27.3% | 1.2% | 18.4µM* | -12.7 | 3.5%
COC(=O)CC1(C(=O)OC)Oc2ccc(Br)cc2C(=O)N1c1ccc(Br)cc1Cl (centres undefined) | 5.8µM* | 10.2% | 14.6µM* | 4.11µM* | -28.4 | 14.6µM*
COc1ccc(-n2cnnc2SCC(=O)c2cc(C)n(Cc3cccs3)c2C)cc1 | -8.5% | 0.0% | 1.2% | -11.0% | -64.9* | -4.5%
O=C(Nc1cccc(Cl)c1)N(Cc1nc2ccccc2c(=O)[nH]1)Cc1cccs1 | 23.1µM* | -5.5% | -11.5% | 23.1µM* | ? | -2.8%
O=[N+]([O-])c1cc(CN2CCCC2)ccc1Sc1ccc(Cl)cc1 | 10.3µM* | ? | ? | 8.2µM* | -11.9 | -26.2%
CCn1c(C)[n+](Cc2ccccc2)c2ccc(C(=O)OC)cc21 | 1.5% | ? | -2.6% | -24.8% | -12.3 | -0.9%
O=C(c1cc(C(F)(F)F)cc(C(F)(F)F)c1)N1CCC2(CCN(Cc3ccncc3)CC2)CC1 | ? | -12.1%[57.4 µM] | / | ? | / | /
O=C(CC12CC3CC(CC(C3)C1)C2)Nc1ccc(-c2nc3ccccc3o2)cc1 | / | -17.1% | / | / | / | /
O=C(NCCc1c[nH]c2ccccc12)C(=O)NCC1OCCN1S(=O)(=O)c1ccc(Cl)cc1 (centres undefined) | ? | 15.8% | 1.1% | 20.6µM* | 6.7 | 0.0%
CC1(C)Cc2c(c(N3CCOCC3)nc3sc(C(=O)Nc4ccc(Cl)cc4)c(N)c23)CO1 | ? | 2.82µM*! | 15.0% | 23.1µM* | -1.1 | 14.3%
CCC(=O)N1CCN(c2ccc(Cl)cc2NC(=O)c2ccc([N+](=O)[O-])o2)CC1 | 18.4µM* | -8.7% | ? | ? | 2.8 | ?
Cc1cc(C)cc(OCCCOc2cccc3cccnc23)c1 | 29.1µM* | -23.5% | ? | 16.4µM* | 0.0 | ?
CC(C)CNC(=S)NC(=O)c1ccc(Cl)cc1Cl | 13µM* | -23.4% | -6.8% | ? | 71.3 | 0.7%
Cc1nc2ncccn2c1-c1csc(Nc2ccc(S(N)(=O)=O)cc2)n1 | 37.3% | -12.3% | 9.7% | 5.2% | -1.7 | 5.0%
CCn1c(=O)cc(SCC(=O)Nc2cc(OC)c(OC)c(OC)c2)c2ccccc21 | 23.1µM* | 2.1% | -3.5% | ? | -5.7 | -0.7%
O=C(Nc1ccc(Nc2ccccc2)nc1)c1cccc[n+]1[O-] | / | 7.0% | / | / | / | /
CCc1ccc2oc(=O)cc(CN3CCN(CC(=O)N(C)C4CCCCC4)CC3)c2c1 | / | -1.5% | / | / | / | /
SMILES | TDP1 cell CPT | 12-LOX inh | HT1080 IDH1KD tx | DT40 TDP1 no CPT | IL1B secr inh | HT1080NT lethal
CCOc1ccc2[nH]c(=O)c(CN(CCCN3CCOCC3)Cc3nnnn3Cc3ccc(OC)cc3)cc2c1 | ? | -14.4% | ? | 20.6µM* | -15.6 | -25.4%
CS(=O)(=O)c1ccc(CC(=O)N2CCCC(c3cccc(C(=O)O)c3)C2)cc1 (centres undefined) | / | -0.8% | / | / | / | /
OC(c1ccccc1)(c1nc(-c2cc3ccccc3o2)cs1)C(F)(F)F (centres undefined) | 20.6µM* | ? | ? | 16.4µM* | 0.0 | 16.4µM*
Cc1cc(=O)oc2cc(OC(C)C(=O)NCc3cccnc3)ccc12 (centres undefined) | / | 32.0% | / | / | / | /
COc1ccc(C(=O)N2CCC3(CC2)CC(Cc2nc(C4CC4)no2)CCO3)c(OC)n1 (centres undefined) | / | 15.0% | / | / | / | /
Cc1ccc(N2CCN(c3c(CN4CCCC4)c(=O)oc4ccccc34)CC2)c(C)c1 | 16.4µM* | 0.9% | / | ? | / | /
COc1ccccc1Cc1c(-c2ccc(Cl)cc2)nc2ccc(Br)cn12 | 20.6µM* | ? | -10.9% | ? | 3.2 | -11.3%
O=C1CCCN1CCC12CC3CC(CC(C3)C1)C2 | ? | 467.8% | -3.0% | 20.6µM* | 77.6 | 0.3%
CCC(=O)N1CCN(c2ccc(NC(=O)c3ccc(Br)o3)cc2)CC1 | -7.9% | -4.1% | -13.2% | -14.4% | -56.5* | -3.6%
Cc1ccc(-c2ccc3nnc(CNC(=O)C4CC4)n3n2)cc1 | / | 21.7% | / | / | / | /
Cc1ccc(N2C(=O)C(CC(=O)Nc3cccc(F)c3)N(CCc3ccccc3F)C2=O)cc1 (centres undefined) | 16.4µM* | 0.0% | / | 20.6µM* | / | /
O=C(NC(C1CC1)C1CC1)c1cc(Cl)nc(Cl)c1 | / | -11.1% | / | / | / | /
CC1=C[C@@H](CNCc2cccnc2)[C@H](C(C)C)C[C@H]1Cc1nnc(-c2ccc([N+](=O)[O-])cc2)o1 | / | 16.8% | / | / | / | /
Cc1ccc(-c2nn(Cc3ccccc3)cc2C(=O)N2CCN(CCO)CC2)cc1 | / | 8.6% | / | / | / | /
CCCCN1C(=O)C(CC(=O)NC(c2ccccc2)c2ccccc2)CC(C(=O)N(C)C)=C1C (centres undefined) | -9.7% | 12.4% | 15.1% | 4.3% | 21.2 | 0.6%
